Source: PubChem BioAssay
FEN1 inh: inhibitors of human flap endonuclease 1; Recombinant FEN1 flap cleavage, fluorescence, 15 min; Potency, µM (series often up to 114 µM), without a hit: top-dose activity change, negative = inhibition, most hits filed as inhibitors; hit rate 0.35% among 390,000; AID 588795; also: % is scaled to controls: 0 for no effect and ±100 for the full control effect; nearly all actives have a fitted effect of over 65% in size
Target sequence (P39748 whole entry, looked up): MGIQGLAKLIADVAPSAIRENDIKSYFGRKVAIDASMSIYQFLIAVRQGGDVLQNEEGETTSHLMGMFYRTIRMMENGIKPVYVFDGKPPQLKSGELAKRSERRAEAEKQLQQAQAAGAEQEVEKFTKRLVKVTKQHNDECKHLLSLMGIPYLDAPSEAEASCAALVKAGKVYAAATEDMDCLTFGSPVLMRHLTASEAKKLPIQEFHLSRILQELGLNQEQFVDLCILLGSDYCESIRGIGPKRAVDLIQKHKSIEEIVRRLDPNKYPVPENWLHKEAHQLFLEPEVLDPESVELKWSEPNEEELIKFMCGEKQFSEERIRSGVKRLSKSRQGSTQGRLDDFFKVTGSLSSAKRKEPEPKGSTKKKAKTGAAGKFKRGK
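Potency values derive from four-parameter Hill fits of normalized qHTS data. The reaction used 10 nM FEN1 preincubated 15 min at room temperature with compound, then 50 nM DNA substrate, read at 0 and 15 min.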
POLB inh: DNA polymerase beta (human) inhibition; P06746; Pol beta primer extension/strand displacement, fluorescence kinetic; Potency, µM (titrated, usually from 114 µM), without a hit: at the top dose activity change, negative = inhibition, usual class: inhibitors; hit rate 1.3% among 340,000; AID 485314; also: % is scaled to controls: 0 for no effect and ±100 for the full control effect
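10 nM enzyme + cpd, 15 min RT; start with substrate 50 nM final; read 0 min and after 10 min RT. Corrected, normalized data; 4-parameter Hill curve fit.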
Pol eta inh: inhibitors of human DNA polymerase eta | Q9Y253 | recombinant Pol eta, fluorescent DNA replication assay | Potency, µM (highest dose often 114 µM), inactives show at the highest dose activity change, negative = inhibition, most hits filed as inhibitors | hit rate 1.2% among 390,000 | AID 588591; also: % is scaled to controls: 0 for no effect and ±100 for the full control effect
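Pol eta at 10 nM preincubated with compounds 15 min at room temperature; reaction started with fluorescent substrate (50 nM final) and read kinetically at 0 and 10 min.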
POLK inh: DNA polymerase kappa (human) inhibition | Q9UBT6 | purified Pol kappa, fluorescent DNA synthesis assay, 10 min | Potency, µM (doses to about 107 µM), inactives show at the top dose activity, negative = inhibition, actives largely listed as inhibitors | hit rate 0.53% among 400,000 | AID 588579; also: % is scaled to controls: 0 for no effect and ±100 for the full control effect
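Enzyme at 10 nM met test compounds for 15 min at room temperature. Substrate addition (50 nM final) began the reaction, which was monitored by fluorescence at 0 and 10 min.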
WRN helicase inh: blocks human WRN helicase. Potency, µM (series often up to 114 µM), inactives show at the top dose activity change, negative = inhibition, most hits filed as inhibitors. hit rate 0.46% among 360,000. WRN helicase unwinding, fluorescent forked duplex, kinetic; also: % is scaled to controls: 0 for no effect and ±100 for the full control effect; nearly all actives have a fitted effect of over 55% in size
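Kinetic red-fluorescence monitoring (525/598 nm) tracks WRN helicase activity after 100 nM fluorophore-quencher forked duplex and 2 mM ATP are added to 20 nM enzyme pretreated 15 min at room temperature with compound.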
Pol iota inh: DNA polymerase iota (human) inhibition | hit rate 1% among 390,000 | Potency, µM (series often up to 115 µM), without a hit: at the highest dose activity, negative = inhibition, actives largely listed as inhibitors | Pol iota fluorescent replication assay, 10 min | Q9UNA4
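Pol iota at 10 nM preincubated 15 min with compounds at room temperature; reaction started with fluorescent substrate, 50 nM final. Fluorescence read kinetically at 0 and 10 min; buffer-only wells as negative control.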
* marks the source's active call; other numbers are inactive results; ? = inconclusive; . = no result shown; ! = not confirmed by another sample; [ ] = remark or other dose. In the library only some 2.4% were active in any assay of this set; here they are far more common. Calls follow the shape of the dose curve; as a rule, active = well fitted curve in the direction sought with a large enough effect; inconclusive = small, poorly fitted or top-dose-only effect, or another doubt; inactive = no such curve, though single readings can be large; an effect the other way counts as inactive or inconclusive. Potency is read from the fitted curve at half-maximal effect.

SMILES	FEN1 inh	POLB inh	Pol eta inh	POLK inh	WRN helicase inh	Pol iota inh
Cc1nc2cnc(N(C)C)nc2n(C)c1=O	.	.	.	4%[60.1 µM]	.	.
COc1ccc(N(C(=O)c2ccc(OC)c(OC)c2)S(=O)(=O)c2ccc(Cl)cc2)cc1	89µM*	-2%	-16%	79µM*	.	89µM*
O=C(COc1ccc(-n2cnnn2)cc1)Nc1cccc(Cl)c1Cl	0%	50µM*	-6%	-32%	-15%	?
COc1ccccc1CNC(=O)C(=O)NCCC1CCCCN1S(=O)(=O)c1cccs1 (stereo not given)	-1%	.	0%	89µM*	0%[11.6 µM]	40%
CC(C)CC(NC(=O)/C(=C\c1ccco1)NC(=O)c1ccco1)C(=O)O (stereo not given)	6%	1%	-5%	-13%	3%	20%
O=C(CN1C(=O)c2ccccc2S1(=O)=O)Nc1cc(S(=O)(=O)N2CCOCC2)ccc1N1CCOCC1	11%	.	.	-13%	.	-5%
COc1ccc(C(=O)COC(=O)c2ccc3c(c2)NC(=O)CS3)c(OC)c1	-4%	.	?	?	3%[11.6 µM]	40µM*
COc1ccc(N2CCN(C(=O)c3cnn(-c4ccc(OC)cc4)c3C3CCN(C(=O)OC(C)(C)C)CC3)CC2)cc1	13%	-10%	-24%	-7%	.	41%
C/C(=N\Nc1nc(-c2cc(C)ccc2C)cs1)c1cc2c(ccc3ccccc32)oc1=O	-10%	?	-18%	79µM*	-30%	?
CC1CCC(NC(=O)c2ccc3c(c2)N(Cc2ccccc2F)C(=O)c2ccccc2S3)CC1 (stereo not given)	-5%	?	-11%	-10%[60.1 µM]	.	9%
O=C(/C=C/c1ccco1)Nc1cccc2cccnc12	?	40µM*	28µM*	28µM*	?	6.3µM*
O=C(N/N=C/c1ccoc1)c1ccccc1O	7%	22µM*	45µM*	?	-9%[11.6 µM]	?
Cc1cc(NS(=O)(=O)c2ccc(NC(=O)c3c(F)c(F)c(F)c(F)c3F)cc2)nc(C)n1	-3%	?	-5%	-10%	?	-1%
COc1ccc(NC(=O)c2cc3c(COC(C)=O)cnc(C)c3oc2=Nc2cccc(C(=O)O)c2)c(OC)c1	?	-26%	3.2µM*	-6%	-7%	-23%
CC1Cc2cc(/C(O)=C3/C(=O)C(=O)N(CC4CCCO4)C3c3ccco3)ccc2O1 (stereo not given)	-8%	22µM*	14µM*	-25%	-13%[57.1 µM]	?
COC(=O)[C@H](C)NS(=O)(=O)C1CC1	12%	.	.	6%	.	9%
CCOc1ccc(NC(=O)CSc2oc(-c3ccc(C)cc3)nc2S(=O)(=O)c2ccc(C)cc2)cc1	1%	3.2µM*	79µM*	1%	.	10%
Cc1cc2c(c(=O)o1)C1O[C@](c3ccsc3)(Cc3cc(C#N)ccc31)O2	.	10µM*	.	.	.	.
CCN(CC)CCCN1C=C2C(=O)C(C)(OC(=O)CCC(=O)OC)C(=O)C(Br)=C2C=C1c1ccc(OC)cc1 (stereo not given)	?	.	40µM*	?	-6%	?
O=C(Nc1cccnc1)c1ccc2nc(-c3ccccc3)c(-c3ccccc3)nc2c1	-18%	22%	-8%	-1%	-8%	-19%
COC(=O)CCC(=O)OC1(C)C(=O)C2=COC(c3ccc(OC)cc3)=CC2=C(Br)C1=O (stereo not given)	35µM*	22µM*	10µM*	25µM*	?	13µM*
COc1cc2c(NC3CCN(C)CC3)nc(N3CCCN(C)CC3)nc2cc1OCCCN1CCOCC1	22µM*	.	.	-7%	.	-16%
O=C(O)c1cc(N/N=C/c2ccc(OCc3ccccc3)cc2)ccc1Cl	8%	50µM*	-17%	-19%	-14%	107%
CC(C)C[C@H](N)C(=O)N[C@H](C(=O)N[C@@H](CCCN=C(N)N)C(=O)N[C@H](CS)C(=O)NCC(=O)N[C@@H](CCCCN)C(=O)N[C@@H](Cc1cnc[nH]1)C(=O)N[C@@H](CO)C(=O)N[C@@H](CCCN=C(N)N)C(=O)O)C(C)C	.	.	.	12%[60.1 µM]	.	.
CC(=O)OCc1nc2sc3c(c2c(=O)[nH]1)CCCC3	5%	16%	8%	-4%	0%	8%
SMILES	FEN1 inh	POLB inh	Pol eta inh	POLK inh	WRN helicase inh	Pol iota inh
COc1ccc(Cl)cc1NC(=O)CCn1nc(C)cc1C	-3%	32µM*	-15%	-29%	.	?
Oc1ccc(Nc2nc(-c3ccc4ccccc4c3)cs2)cc1	.	-30%	.	.	.	.
CCCCc1nnc(SCc2cc(=O)c3cc(C(=O)OCC)ccc3[nH]2)n1C	-3%	69%	-11%	-7%[60.1 µM]	.	5%
CCN1C(=O)c2cccc3c(S(=O)(=O)NCc4ccco4)ccc1c23	4%	1%	-12%	-15%	-16%	32µM*
O=C(CSc1nc2ccccc2n1CCc1ccccc1)N1CCOCC1	-6%	1%[57.1 µM]	-20%	-14%	-8%	0%
Oc1ccc(-c2nc3ccccc3s2)c(O)c1	0%	-23%	-19%	-7%	9%	-28%
O=C(CSc1ccc(-c2ccco2)nn1)N1CCCC1	-16%	30%	-17%	-12%	-6%[57.1 µM]	8%
CN1CCN([C@@H](c2ccccc2)c2ccc(Cl)cc2)CC1	.	.	.	-3%[12 µM]	.	.
Cc1ccc(-c2csc3ncnc(OCC(=O)NC(=O)NCc4ccco4)c23)cc1	2%	40µM*	79µM*	-32%	-10%[57.1 µM]	?
Cc1ccc(/C=C2\SC(=S)N(C3CCS(=O)(=O)C3)C2=O)o1 (stereo not given)	?	32µM*	25µM*	?	?	?
NC(N)=NN=C(/C=C/c1ccc([N+](=O)[O-])o1)/C=C/c1ccc([N+](=O)[O-])o1	.	.	.	-3%[19.4 µM]	.	.
Cc1noc(C)c1-c1ccc2ncnc(N(C)Cc3ccco3)c2c1	.	.	.	-1%[60.1 µM]	.	.
COc1ccc(-c2cc(NC=O)c3ncc(-c4cc(OC)c(OC)c(OC)c4)n3c2)cc1	.	.	.	.	79µM*	.
CCCNS(=O)(=O)c1ccc(NC(=O)Cc2cccs2)cc1	10%	-29%	-5%	-2%	9%	16%
N#CC1=C2SCN(c3ccccc3)CN2C(=O)CC1c1c(Cl)cccc1Cl (stereo not given)	79µM*	36%	-10%	-60%	1%	89µM*!
CCOc1cc(/C=C(\C#N)C(=O)Nc2cccc(C(=O)O)c2)cc(Br)c1OC(=O)c1ccc(OC)cc1	-29%	16µM*	79µM*	?	?	?
O=C(O)c1ccc(O)c(O)c1	5%	25µM*	-5%	-7%	5%	?
CC1CCC(N2CC(=O)N(C3CCCCC3)C(c3ccc(Cl)cc3)C2=O)CC1 (stereo not given)	-5%	13%	-10%	-1%[60.1 µM]	.	21%
COc1ccccc1/C=C/c1cncc(/C=C/c2ccccc2OC)c1	-9%	.	.	-19%	.	8%
CN(C)/C=C/C(=O)/C=C/c1cn(-c2ncc(C(F)(F)F)cc2Cl)c2ccccc12	-12%	25µM*	-17%	-21%	-11%	8%
COc1ccc(OC)c(/C(C)=N/Nc2ccc(C(=O)O)cc2)c1	14%	?	-19%	-1%	-3%	5%
